The whole screen tested about 360,000 compounds, of which about 2,800 (0.78%) were called active. What follows is part of a selection rich in actives, with near analogues and random picks from the rest. Values without a mark were called inactive. No stated cut-off is given here; in the data, active means inhibition above about 26%; inactive means the rest.
The molecules below were run on Nicotinate-nucleotide adenylyltransferase NadD (Staphylococcus aureus N315) (assay: S. aureus NadD enzyme activity blockers – biochemical, colorimetric, uHTS, primary screen (AID 602399)). Conditions: purified NadD enzyme, colorimetric absorbance read-out; at 20 µM; active compounds read high.
With `O=c1[nH]c(CN2CC=C(c3ccccc3)CC2)nc2scc(-c3cccs3)c12` the inhibition was 29.6% (active). `CC1(C)C(c2ccccc2)=NC(c2cccnc2)=[N+]1[O-]` gave an inhibition of -1.36%. With `c1cc2c(cc1C1OCC3C(c4ccc5c(c4)OCO5)OCC13)OCO2` (stereo not given) the inhibition was 1.25%. `CCN1C(=O)NC(=O)C2(CCCC2)C1=O` showed an inhibition of 1.24%. Work on `COC1C(O)C(C)OC(OC2CCC3(C=O)C(CCC4C3CCC3(C)C(C5=CC(=O)OC5)CCC43O)C2)C1O` (stereo not given) yielded an inhibition of -4.34%. Molecule `CCCCCn1c(=O)c(C(=O)NCc2ccccc2)c(O)c2ccccc21` has an inhibition of 1.88%. In the case of `O=C1NC(=O)N(Cc2ccco2)C(=O)/C1=C\c1ccc(-c2ccc(F)cc2)o1`, the inhibition is reported as 38.2% (active). Work on `CCOC(=O)c1c(C)c(C(=O)N2CCC3(CC2)OCCO3)c(C)n1CC` yielded an inhibition of -2.05%. With `Clc1ccc2nc3c(c(-c4ccccc4)c2c1)CNCC3` the inhibition was -4.51%. `CCCCn1c(=O)c(C(=O)Nc2ccccc2Cl)c(O)c2ccccc21` was tested, and the inhibition was -7.15%. For `Cc1cccc(N2C(=O)NC(=O)/C(=C\c3cnn(-c4ccccc4)c3)C2=O)c1`, the inhibition was 31.6% (active). In the case of `COC1=C[C@@H]2[C@@H]3Cc4ccc(OC)c(O)c4[C@]2(CCN3C)CC1=O`, the inhibition is reported as 3.24%. Molecule `Cc1cccc(NC(=O)N2CC3CC(C2)c2cccc(=O)n2C3)c1` (stereo not given) has an inhibition of -1.21%. Work on `COC(=O)CN1C(=O)C2(C(C(=O)OC)=C(N)Oc3ccccc32)C2=C1CC(C)(C)CC2=O` (stereo not given) yielded an inhibition of -11.2%. `CC1=CC(=Cc2sc3ccccc3[n+]2C)C=C(C)O1` was tested, and the inhibition was 1.49%. `COC(=O)C1=C(c2cc3ccccc3o2)C[C@@H]2CC[C@H]1N2C(=O)NC1CCCCC1` gave an inhibition of 0.201%. Molecule `O=C(Cn1c(=O)n(CC2CS2)c2ccccc21)N1CCCCC1` (stereo not given) has an inhibition of -1.82%. `CCCCCn1c(=O)c(C(=O)Nc2c(C)n(C)n(-c3ccccc3)c2=O)c(O)c2ccccc21` was tested, and the inhibition was 29.9% (active). `COCc1cc(OC(=O)N(C)C)nc(-c2ccc(C)c(Cl)c2)n1` showed an inhibition of -4.84%. `COc1cccc(-c2nc3ccc(N4CCN(C)CC4)cc3[nH]2)c1` was tested, and the inhibition was -5.51%.

— PubChem BioAssay AID602399 (Sanford-Burnham Center for Chemical Genomics, 2012)
